# From PubChem BioAssay
# KB-3-1 cytotox = kills parental KB-3-1 adenocarcinoma cells; actives 1.4% (n = 400,000); KB-3-1 viability, CellTiter-Glo ATP luminescence, 72 h; Potency, µM (top dose mostly 46.1 µM), usual class: cytotoxic; further: nearly all actives have a fitted effect of over 60% in size
#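 Viability of parental KB-3-1 cells, measured by CellTiter-Glo luminescence, followed a 72 h incubation at 37 °C with pinned compounds in phenol-red-free DMEM containing 10% FBS.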
# HT1080-NT tox = kills 2HG-producing HT-1080-NT fibrosarcoma cells | HT-1080-NT fibrosarcoma viability, CellTiter-Glo ATP luminescence, 48 h | Potency, µM (top dose mostly 46.1 µM), without a hit: at the top dose activity, negative = less viability, hits mostly cytotoxic | actives 1.6% (n = 360,000) | AID 686970;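 further: NT is the 2HG producing partner of a matched IDH1 knockdown line; 0% = DMSO-treated cells and -100% = media-only wells without cells; nearly all actives have a fitted effect of over 55% in size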
#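 Viability by CellTiter-Glo luminescence after 48 h compound exposure at 37C of HT-1080-NT cells (750/well, RPMI, 5% FBS). % activity scaled between DMSO wells and medium-only wells, then curve-fitted and categorized by curve class.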
# KB-V1 cytotox = kills drug-selected multidrug resistant KB-V1 cells; KB-V1 MDR cells viability, CellTiter-Glo, 72 h; Potency, µM (series often up to 46.1 µM), hits mostly cytotoxic; actives 3.4% (n = 400,000); AID 1347076; further: nearly all actives have a fitted effect of over 60% in size
#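 Drug-selected KB-V1 cells, grown in DMEM lacking phenol red with 10% FBS, receive compound titrations; after three days at 37 degrees C, surviving cell ATP is quantified by CellTiter-Glo luminescence and responses normalized and curve-fitted.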
# HT1080 IDH1KD tx = kills HT-1080 cells with IDH1 knockdown. actives 2% (n = 360,000). Potency, µM (highest dose often 46.1 µM), without a hit: top-dose activity, negative = toxicity, hits mostly cytotoxic. HT-1080 IDH1 knockdown viability, ATP luminescence, 48 h. AID 686971;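 further: 0% = DMSO wells and -100% = cell-free medium wells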
#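 After a 2 h attachment period, IDH1KD HT-1080 cells took pin-transferred compound for 48 h at 37 °C; ATP-based luminescence after 10 min room-temperature reagent incubation reported viability.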
# DT40 TDP1 CPT = DT40-hTDP1 cell growth loss with CPT | chicken DT40 Tdp1-/-;hTDP1 cells + 20 nM CPT, ATP luminescence, 48 h | Potency, µM (titrated, usually from 46.2 µM), inactives show at the top dose activity change, negative = growth inhibition, most hits filed as inhibitors | AID 686979 | actives 12% (n = 420,000); further: nearly all actives have a fitted effect of over 55% in size
#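 Cell growth measured by CellTiter-Glo luminescence after a minimum 48 h, 37 C compound exposure with 20 nM CPT in Tdp1-knockout DT40 cells stably expressing hTDP1, seeded 400/well; qHTS titration format.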
# DT40 TDP1 no CPT = qHTS for Inhibitors of human tyrosyl-DNA phosphodiesterase 1 (TDP1): qHTS in cells in absence of CPT | DT40 Tdp1-/- hTDP1 cells, no CPT, ATP luminescence, 48 h | Potency, µM (series often up to 46.2 µM), for inactives: top-dose activity change, negative = growth inhibition, actives largely listed as inhibitors | AID 686978, 2013 | actives 15% (n = 420,000); further: nearly all actives have a fitted effect of over 55% in size
#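 Luminescent ATP content (CellTiter-Glo) served as the growth readout. Knockout chicken DT40 cells expressing human TDP1 were exposed to compounds without camptothecin for a minimum 48 hr at 37 °C.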
# An asterisk follows results filed as active; i = inactive; ? = inconclusive; / = no result given; ! = a repeat was not active; [ ] = dose if it differs, or a comment. In the library only some 19% were active in any assay of this set; here they are far more common. The call rests on the fitted dose curve; in most records, active means well fitted curve in the direction sought with a large enough effect; inconclusive means small, poorly fitted or top-dose-only effect, or another doubt; inactive means no such curve, though single readings can be large; an effect the other way counts as inactive or inconclusive. Unless noted, on the % scale 0 is the no-effect control and ±100 the full control effect; potency means the concentration at half of the fitted maximal effect.
SMILES,KB-3-1 cytotox,HT1080-NT tox,KB-V1 cytotox,HT1080 IDH1KD tx,DT40 TDP1 CPT,DT40 TDP1 no CPT
CN1CCN(C2=Nc3ccccc3Sc3ccc(Cl)cc32)CC1,/,/,/,/,?,10.6µM*
COc1ccc(CCN2C(=O)CN(C3CCC(C)CC3)C(=O)C2c2ccc(OC(C)C)c(OC)c2)cc1OC (stereo unspecified),i,/,i,/,16.4µM*,?
Cc1ccc(CCNC(=O)c2ccc3c(c2)c(C)c(C)n3Cc2ccccc2)cc1,i,/,i,/,16.4µM*,?
CN1CCN(C(=O)c2ccc3c(c2)N(Cc2ccc(F)cc2)C(=O)c2ccccc2S3(=O)=O)CC1,i,/,i,/,-14.9%,-28.4%
CC(=O)Nc1ccc(S(=O)(=O)NC(CC(=O)N(C)Cc2ccccc2)C(C)C)cc1 (stereo unspecified),i,1.2%,i,11.7%,11.6µM*,23.1µM*
Cc1ccc(CNC(=O)c2cc(C3CC3)nc3c2c(C)nn3-c2cccc(Cl)c2C)cc1,i,/,?,/,-8.1%,-23.1%
CN(CCC1CCOCC1)C(=O)CC1C(=O)NCCN1Cc1c(F)cccc1Cl (stereo unspecified),i,-9.5%,i,-0.3%,-15.8%,-0.5%
Cc1ccc(NC(=O)c2cc(N3C(=O)C=CC3=O)ccc2N2CCOCC2)cc1,?,?,i,23.1µM*,0.82µM*,2.31µM*
COc1ccc(C2C3=C(COC3=O)Oc3cc4c(cc32)OCO4)cc1OC (stereo unspecified),0.92µM*!,5.8µM*,?,?,1.84µM*,1.46µM*
O=C(Nc1ccc(Cl)cc1Cl)c1ccc2c(=O)n3c(nc2c1)CCC3,i,2.7%,i,11.8%,?,16.4µM*
CCOC(=O)c1nn(-c2ccc(C)cc2)c(C)c1C(C)=O,i,-4.5%,i,-0.1%,-2.7%,-0.7%
COc1cc(OC)cc(N2C(=O)CSC23C(=O)Nc2ccccc23)c1 (stereo unspecified),i,/,i,/,/,/
COc1ccc(C)cc1Nc1n[n+](-c2ccccc2)c(-c2cc([N+](=O)[O-])cc(OC)c2O)s1,i,0.0%,i,1.7%,20.6µM*,?
Cc1cccc(Nc2nc(NCc3ccco3)nc(N)c2[N+](=O)[O-])c1,i,0.2%,i,-9.8%,-22.1%,-29.4%
COc1ccccc1N1CCN(C(=O)c2ccc(-c3ccc(Cl)cc3)o2)CC1,4.61µM*,7.31µM*,?,5.17µM*,3.66µM*,2.31µM*
Cn1c(/N=C/c2c(O)ccc3ccccc23)nc2ccccc21,i,-1.7%[9.24 µM],i,?,3.26µM*,5.8µM*
O=C(NC1CC1)c1ccc(S(=O)(=O)NC2CCCCCC2)cc1,i,-2.7%,16.4µM*,-27.7%,?,?
c1ccc(-c2nnc(NC3=NCCC3)o2)cc1,i,-0.3%,i,-6.9%,-13.4%,-12.7%
Cc1c(C(=O)N(Cc2ccc(N(C)C)cc2)CC2CCCO2)oc2ccc(Cl)cc12 (stereo unspecified),/,/,/,/,16.4µM*,20.6µM*
Nc1cccc(-c2cn3cccnc3n2)c1,i,13.7%,i,0.8%,20.6µM*,?
CCC(C)N(C)Cc1cccc(C2(O)CCN(S(=O)(=O)c3ccc(F)c(C)c3)CC2)c1 (stereo unspecified),i,-3.1%,?,-0.1%,18.4µM*,18.4µM*
CCN(C(=O)CSc1nc2ccccc2c(=O)n1Cc1ccc(C)cc1)C1CCS(=O)(=O)C1 (stereo unspecified),i,3.5%,i,6.6%,?,?
COc1cccc(NC(=O)Cn2c(=O)n(-c3ccccc3)c(=O)c3ccc(C(=O)NCc4ccc5c(c4)OCO5)cc32)c1,i,/,i,/,?,?
COc1ccccc1-n1c(N)cc(=O)nc1SCC(=O)Nc1cc(C)on1,i,12.8%,i,7.5%,-0.2%,0.8%
CCOC1=C2[C@H](c3ccccc3)N(S(=O)(=O)c3ccc(C)cc3)C(C(C)(C)C)[C@H]2C(C#N)(C#N)C(C#N)(C#N)C1 (stereo partly specified),i,?,i,?,2.06µM*,2.06µM*
SMILES,KB-3-1 cytotox,HT1080-NT tox,KB-V1 cytotox,HT1080 IDH1KD tx,DT40 TDP1 CPT,DT40 TDP1 no CPT
Cc1ccc(N2CCN(C(=O)C3CCN(c4ncnc5c4nc4n5CCCCC4)CC3)CC2)c(C)c1,/,/,/,/,20.6µM*,?
CCOC(=O)C1(C)CCCN(C(=O)c2ccccc2C(F)(F)F)C1 (stereo unspecified),i,8.9%,i,-1.1%,-8.8%,-7.5%
CCOC(=O)/C(=C\c1ccc([N+](=O)[O-])o1)NC(=O)c1ccccc1,i,?,?,?,23.1µM*,17.8µM*
O=[N+]([O-])c1ccc2c3n([n+]([O-])c2c1)CCN=C3c1ccc(Cl)cc1,?,-2.2%,i,-1.1%,9.2µM*,14.6µM*
CC(=O)Nc1ccc(S(=O)(=O)NCCOc2ccc(Cl)cc2C)cc1,8.2µM*,-25.7%,i,-14.6%,23.1µM*,13µM*
COc1cccc(Cn2c(=O)n(CC3CCC(C(=O)N4CCCCC4)CC3)c(=O)c3sccc32)c1 (stereo unspecified),i,/,i,/,?,?
Cc1ccc(S(=O)(=O)N2CCN(c3nc(-c4cncn4C)nc4ccccc34)CC2)cc1,/,?,/,?,20µM*,?
COc1cc(C(=O)Oc2cccc(/C=N/NC(=O)c3cccnc3)c2)cc(OC)c1OC,i,?,i,18.4µM*,6.51µM*,9.2µM*
COc1ccc(N2CCN(C(=O)c3ccc4c(c3)N(Cc3ccc(F)cc3)C(=O)c3ccccc3S4=O)CC2)cc1 (stereo unspecified),i,/,i,/,?,?
CC(C)(C)c1ccc(/C=N/OCC(=O)NCc2ccc(F)cc2)cc1,i,?,?,?,?,16.4µM*
O=C(c1ccc(NC(=S)NCc2ccco2)cc1)N1CCOCC1,i,-7.2%,i,-4.3%,-3.1%,-1.6%
O=C(CCn1c(=S)[nH]c2cc3c(cc2c1=O)OCO3)NCCc1ccccc1Cl,i,-5.2%,i,-1.0%,-10.6%,-17.9%
O=C(/C=C/c1cccnc1)Nc1cccc([S+](=O)([O-])Nc2ccccc2F)c1,i,/,i,/,/,/
CN1/C(=C\C(=O)COC(=O)c2ccc(O)cc2)C(C)(C)c2ccccc21,?,-14.3%,?,3.3%,14.6µM*,16.4µM*
COc1cc([N+](=O)[O-])cc2cc(C(=O)N3CCCC3)c(=O)oc12,?,14.9%,i,10.0%,5.4%,-7.9%
Cc1cc(C)cc(N(CCC(=O)Nc2nnc(C3CC3)s2)S(=O)(=O)c2ccc(Cl)cc2)c1,?,-20.2%,8.2µM*,?,?,?
